High-throughput results as filed in PubChem BioAssay.
Most compounds without a hit are left out; they make up all but 4.5% or so of the library.
Rtt109 Vps75: inhibitors of Candida albicans Rtt109/Vps75 histone acetyltransferase; Q5AAJ8; purified Rtt109/Vps75, ThioGlo CoA-SH fluorescence, 4 h; inhibition, % at 34.9 µM; hit rate 0.16% among 330,000; AID 540336;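 active = inhibition of at least 50% in every replicate; inconclusive = best replicate reaches 50% inhibition but some replicates fall short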
Target sequence (Q5AAJ8 whole entry, looked up): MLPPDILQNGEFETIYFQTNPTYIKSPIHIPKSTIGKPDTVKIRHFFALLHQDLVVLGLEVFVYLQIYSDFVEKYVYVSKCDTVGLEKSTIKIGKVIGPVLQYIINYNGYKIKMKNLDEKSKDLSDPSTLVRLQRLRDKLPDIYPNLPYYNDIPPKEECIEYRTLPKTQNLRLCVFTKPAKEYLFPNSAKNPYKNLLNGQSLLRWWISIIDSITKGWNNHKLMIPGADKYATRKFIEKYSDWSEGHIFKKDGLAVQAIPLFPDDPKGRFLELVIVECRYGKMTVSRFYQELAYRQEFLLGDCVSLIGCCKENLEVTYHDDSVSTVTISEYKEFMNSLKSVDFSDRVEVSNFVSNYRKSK
ALR inh: blocks human ALR sulfhydryl oxidase activity. inhibition, % (no concentration beside the values). P55789. hit rate 3.8% among 290,000. purified ALR, DTT oxidation, H2O2 HRP-luminol luminescence;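 active = mean replicate inhibition above about 79%, with every replicate also reaching it, limit read from the data; inconclusive = only one of the two criteria met; inactive = mean below limit and not every replicate reaching it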
Efflux pump mplx: antifungal efflux pump inhibition, Nile Red retention; hit rate 0.44% among 330,000; inhibition, % at 10 µM; S. cerevisiae Candida pump triplex; AID 485275;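 active = plate passing quality check with inhibition over a set limit, or well fluorescence over plate mean plus 4 SD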;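 note: Nile Red retained in pooled yeast measured as flow cytometry median fluorescence; higher means more Nile Red kept so more efflux inhibition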
Rce1 inh: inhibitors of yeast Ras-converting enzyme | Q03530 | yeast membranes, quenched prenylated peptide cleavage fluorescence | calls only | hit rate 0.27% among 290,000;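 active = fall in fluorescence gain of 50% or more versus controls, with final raw signal at or below 3038400; inconclusive = same 50% fall but final raw signal above 3038400; inactive = fall in fluorescence gain under 50%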
Target sequence (Q03530 whole entry, looked up): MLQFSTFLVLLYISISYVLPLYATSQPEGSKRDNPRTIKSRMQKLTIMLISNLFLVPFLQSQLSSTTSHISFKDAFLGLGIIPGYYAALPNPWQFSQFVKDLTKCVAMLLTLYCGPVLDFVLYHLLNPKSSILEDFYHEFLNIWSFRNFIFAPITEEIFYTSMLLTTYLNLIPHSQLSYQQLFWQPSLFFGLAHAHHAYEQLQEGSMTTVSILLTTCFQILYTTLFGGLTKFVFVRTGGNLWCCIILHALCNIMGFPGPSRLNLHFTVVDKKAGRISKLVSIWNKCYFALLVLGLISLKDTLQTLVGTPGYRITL
HDAC3 inh: inhibitors of human histone deacetylase 3; O15379; recombinant HDAC3, fluorogenic peptide/trypsin coupled, fluorescence; inhibition, % at 8.3 µM; hit rate 0.15% among 320,000; in the data active = inhibition above about 26%, passing the limit was not always enough; inconclusive = no clear call, values can overlap the other calls
GRK2 inh: human GRK2 inhibition via aptamer displacement | hit rate 0.59% among 330,000 | inhibition of aptamer binding, % at 10 µM | P25098 | bead flow cytometry, FAM-aptamer displacement from GRK2;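 active = inhibition of aptamer binding above 40%, roughly 3 SD of noise, on plates passing a quality check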;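 note: median bead fluorescence of bound FAM aptamer so fluorescent compounds give negative values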
Large screens that a line does not name were inactive.

N#Cc1ncc(C(F)(F)F)cc1Sc1ccc(N)cc1	ALR inh 82.2
Cc1ccc(CSc2ccc(-c3ccco3)nn2)cc1	none
Cc1[nH]nc(-c2ccc(O)cc2O)c1-c1ccc(Cl)cc1	ALR inh 81.8
CC(Sc1ccc2c(c1)OCCO2)C(=O)Nc1ncc(Cl)cc1Cl (stereo not drawn)	ALR inh 99.2
COc1ccc(S(=O)(=O)N(C)C[C@H]2Oc3ccc(NS(=O)(=O)c4cn(C)cn4)cc3C(=O)N([C@H](C)CO)C[C@@H]2C)cc1	none (no result: ALR inh, Rce1 inh, HDAC3 inh)
COc1ccc(S(=O)(=O)N2CCOCC2)cc1NC(=O)c1cccc(-n2cccc2)c1	none
COc1cc(NC(=O)c2ccc(C(C)(C)C)cc2)c(OC)cc1NC(=O)CN1CCCCC1	none
Cc1ccnc(NC(=O)C(Cc2ccccc2)NC(=O)c2ccccc2)c1 (stereo not drawn)	none (no result: ALR inh, Rce1 inh)
COc1ccc(Nc2nccc(N(C)C)c2C#N)cc1	none
Cc1ccc(C2C3=C(CCCC3=O)Nc3[nH]c(=S)[nH]c(=O)c32)cc1 (stereo not drawn)	none (no result: ALR inh)
Cc1nn(CCc2n[nH]c(=S)n2-c2cccc(Cl)c2)c(C)c1[N+](=O)[O-]	none
COc1ccc(CN(C)C(=O)C2CCN(S(=O)(=O)c3cccs3)CC2)cc1F	none (no result: ALR inh, Rce1 inh)
Cc1oc(-c2cccs2)nc1CS(=O)CC(=O)NC1CCCCCC1 (stereo not drawn)	ALR inh 99
Cn1c(=Nc2ccccc2)sc2ccccc21	none
COc1ccc2nc(SCC(=O)Nc3ccc4c(c3)CCC4)[nH]c2c1	none (no result: Rtt109 Vps75)
O=C(Nc1ccc(O)cc1)/C(=C\c1cccs1)NC(=O)c1ccccc1	ALR inh 99.6
Cc1cccc2sc(NNC(=O)C3COc4ccccc4O3)nc12 (stereo not drawn)	ALR inh 99.8
CCN(CC)C(=O)CSc1nc(O)cc(=O)n1C	none
O=C(c1cccc(F)c1)n1nnc2ccccc21	none (no result: ALR inh)
Clc1ccc(NCc2ccsc2)cc1	none (no result: Rtt109 Vps75)
COc1ccc(NC(=O)C(C)Sc2nnc(C3CC3)n2C2CC2)cc1 (stereo not drawn)	none (no result: Rce1 inh)
Cc1cc2cc(CNC(=O)c3cc4ccccc4o3)ccc2n1C	GRK2 inh 87 (no result: Rtt109 Vps75)
O=C(COc1ccccc1)Nc1cccc(-c2nn[nH]n2)c1	ALR inh 98.8
CCN(CC)c1ccc(CNc2ccc(Br)cn2)cc1	none (no result: ALR inh)
c1ccc(N2CCN(c3nc4ccccc4n4cnnc34)CC2)cc1	ALR inh 97.4
Cc1ccc(-c2nc(CN3CCCCC3)cc(CN3CCCCC3)c2O)cc1	Rce1 inh active
Fc1ccc(Nc2c3c(nc4ccccc24)CCC3)cc1	ALR inh 95.2
COc1ccc(C(=O)NC2CCCCCC2)cc1OC1CCN(C(C)=O)CC1	Rtt109 Vps75 inconclusive, ALR inh 93.3
CC(=O)NS(=O)(=O)c1ccc(NC(=O)c2cc(-c3ccc(C)cc3)nc3ccccc23)cc1	ALR inh 97.8
O=C(Cc1ccc(Cl)cc1)Nc1cc(Cl)ccn1	none
Cc1cccc(-c2nnc(SCc3ccc(C#N)cc3)n2Cc2ccco2)c1	Rce1 inh active
CCOC(=O)c1cc(C#N)c(SCC(N)=O)[nH]c1=O	none
COc1cccc(NC(=O)N2CCN(c3cccc(C)c3)C(C)C2)c1 (stereo not drawn)	ALR inh 99
O=C(CC1CCCC1)N1CCCC(Nc2ccc(F)cc2)C1 (stereo not drawn)	ALR inh 99 (no result: Rce1 inh)
CCC(C)(C)NC(=O)C(c1cccc(OC)c1OC)N(CCOC)C(=O)CCC(=O)Nc1cc(C)on1 (stereo not drawn)	none
O=C(Cn1cccc1C(=O)c1ccccc1)NCc1ccc(Cl)cc1	ALR inh 97
Nc1ccc2c(c1)Cc1c(F)cccc1-2	none (no result: ALR inh, Efflux pump mplx, Rce1 inh, HDAC3 inh, GRK2 inh)
CCOc1cc(/C=N/NC(=O)c2c(-c3ccccc3)noc2C)ccc1O	ALR inh 95.9 (no result: Rtt109 Vps75)
COCCNC(=O)CSc1cc(-c2ccccc2)c2ccc(OC)cc2n1	ALR inh 97.0
N#Cc1c(NC(=O)CCC(=O)O)sc2c1CCCCC2	none
Cc1cccc(/C(N)=N/OC(=O)c2ccc3c(c2)OCO3)c1	ALR inh 97.2
CNc1nc(NC#N)nc(SC)n1	none (no result: ALR inh)
Cc1cc2oc(=O)cc(CN3CCCCC3C)c2cc1C (stereo not drawn)	none
COc1ccc(/C=C2\CCOC2=O)cc1	none
COc1cccc2sc(NN)nc12	ALR inh 98
CCc1ccc(C(=O)COC(=O)CNC(=O)C2CCCCC2)cc1	none (no result: ALR inh, Efflux pump mplx, Rce1 inh, HDAC3 inh, GRK2 inh)
O=C(CN1C(=O)NC2(CCCC2)C1=O)NNC(=O)c1ccc(F)cc1	none
CN(C)c1cccc(C(=O)NC2CCCCCC2)c1	ALR inh 94.2
C=CCN1C=CC=C/C1=C1\SC(=S)N(C)C1=O	ALR inh 99.2
Cc1ccc(NC(=O)CSc2nc(NS(=O)(=O)c3ccccc3)cc(=O)[nH]2)cc1	ALR inh 98.1 (no result: Rce1 inh)
Cc1ccc(N2C(=O)c3sc4nnc(C)c(=O)n4c3C2=O)cc1	ALR inh 98
Cc1ccc2nccc(C(=O)N3CCCC(Nc4ccc(F)cc4)C3)c2c1 (stereo not drawn)	ALR inh 98.4
Cc1nn(CCc2n[nH]c(=S)n2-c2ccc(F)c(Cl)c2)c(C)c1[N+](=O)[O-]	ALR inh 91.5
COc1ccccc1N1CCN(C(=O)CN(CCc2ccccc2)S(C)(=O)=O)CC1	none (no result: Rtt109 Vps75)
COc1ccc(/C=C(/NC(=O)c2ccco2)C(=O)N2CCCCC2)cc1	none
Cc1ccc2[nH]c3c(c2c1)CN(C(C)C)CC3	none
O=C(CC1NCCNC1=O)NC1Cc2ccccc2C1 (stereo not drawn)	none
O=C(O)CCCC(=O)N1CCN(c2nc(-c3ccccc3)c3ccccc3n2)CC1	ALR inh 77
CC(C)c1nnc(NC(=O)c2sc3ccccc3c2Cl)s1	ALR inh 98
Cc1cc(C)n(CCC(=O)N2CCCC(Nc3ccc(F)cc3)C2)n1 (stereo not drawn)	ALR inh 98
Cc1ccc(CSCc2ccc(C(=O)NCCCN3CCOCC3)o2)cc1	none
Oc1c(Br)cc(/C=N/NC(=S)NCc2ccco2)cc1Br	ALR inh 89
CC1(C)CC(=O)C/C(=N/Nc2nc3ccccc3s2)C1	none (no result: ALR inh)
Cc1ccc(NC(=O)CSc2nc(=O)n(CCN(C)C)c3c2CCCC3)cc1Cl	ALR inh 98.1 (no result: Rtt109 Vps75)
COc1ccc(-c2nsc(SCC(=O)NCC3CCCO3)n2)cc1 (stereo not drawn)	ALR inh 95
CCOC(=O)CN(Cc1ccccc1)C(=O)OC(C)(C)C	none (no result: Rtt109 Vps75)
